For 13 compounds, growth inhibition results are on record in the supplement of paper PMC9897528.
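Also: conidia screened in RPMI 1640 medium under 5% CO2, growth read by spectrophotometer, medium with 0.5% DMSO serving as the untreated reference.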

The subject of the test is Scedosporium aurantiacum CBS 136046. Nature of the test: growth inhibition relative to DMSO control (OD600); higher = more antifungal activity, active = 80 or more; extreme values may be limits of the assay. As to conditions: 5 µM; 72 h; 37 °C.
As for `COc1cc(NS(=O)(=O)c2ccc(C)cc2)c2ncccc2c1`, the growth inhibition is 27.9% (inactive). Under `Nc1cccc(-c2nc(N)nc(NC3Cc4ccccc4C3)n2)c1` stands 21.5% (inactive); under `COc1cccc(N2CCN(C3=Nc4c(F)cccc4[C@H](CC(=O)O)N3c3cc(C(F)(F)F)ccc3OC)CC2)c1`, 9.61% (inactive); under `CN(Cc1ccc(C(C)(C)C)cc1)Cc1cccc2ccccc12`, 37.7% (inactive). Under `CCC(CC)[C@H](NC(C)=O)[C@@H]1[C@H](O)[C@@H](C(=O)O)C[C@H]1NC(=N)N` stands 14.3% (inactive). Under `CCN(CC)CCn1c(=N)n(CC(O)COc2ccc(Cl)cc2Cl)c2ccccc21` (stereo not drawn) stands 10.2% (inactive); under `CC(=O)Nc1cc(NS(=O)(=O)c2ccc(Cl)cc2)cc2c(Cl)[nH]nc12`, 21.6% (inactive); under `CC#C[C@]1(O)CC[C@H]2[C@@H]3CCC4=CC(=O)CCC4=C3[C@@H](c3ccc(N(C)C)cc3)C[C@@]21C`, 11.4% (inactive). Consider `CC(=O)N1c2ccccc2NC2=C(C(=O)CC(C)(C)C2)C1c1ccc(OCc2ccccc2)cc1` (stereo not drawn), for which the growth inhibition was 15.4% (inactive).

Take `CCC[C@H](NC(=O)[C@@H]1[C@H]2CCC[C@H]2CN1C(=O)[C@@H](NC(=O)[C@@H](NC(=O)c1cnccn1)C1CCCCC1)C(C)(C)C)C(=O)C(=O)NC1CC1`: the growth inhibition is 4.34% (inactive). The value for `CC(=O)Oc1ccccc1C(=O)Nc1ncc([N+](=O)[O-])s1` was 12.7% (inactive); that for `O=S(=O)(NCB(O)O)c1cc2c(Cl)ccc(Cl)c2s1` was 5.78% (inactive); that for `O=C(O)C(Cc1c[nH]c2ccccc12)N1C(=O)c2ccccc2C1=O` (stereo not drawn) was 19.9% (inactive).
